Measured values reported in PMC5540273 (PLoS ONE, 2017).
“And” between values parts separate entries of the source, which are not always exact repeats. Equal entries are not always repeated. Where two headings read alike, the source gives them in different places.

Legend:
SBK1 = conditions: concentration: 1 μM, replicates: in singlicate, n = 1
SGK2 = conditions: concentration: 1 μM, replicates: in singlicate, n = 1
SGK3 = conditions: concentration: 1 μM, replicates: in singlicate, n = 1
SGK = conditions: concentration: 1 μM, replicates: in singlicate, n = 1
SIK2 = conditions: concentration: 1 μM, replicates: in singlicate, n = 1
SIK = conditions: concentration: 1 μM, replicates: in singlicate, n = 1
SLK = conditions: concentration: 1 μM, replicates: in singlicate, n = 1
SNARK = system: T1, SNARK; conditions: concentration: 1 μM, replicates: in singlicate, n = 1
T1 construct: gene NUAK2

SNRK = conditions: concentration: 1 μM, replicates: in singlicate; n = 1
SRC = conditions: concentration: 1 μM, replicates: in singlicate, n = 1
SRMS = conditions: concentration: 1 μM, replicates: in singlicate, n = 1
SRPK1 = conditions: concentration: 1 μM, replicates: in singlicate, n = 1
SRPK2 = conditions: concentration: 1 μM, replicates: in singlicate, n = 1
SRPK3 = conditions: concentration: 1 μM, replicates: in singlicate, n = 1
STK16 = conditions: concentration: 1 μM, replicates: in singlicate, n = 1
STK33 = conditions: concentration: 1 μM, replicates: in singlicate, n = 1
STK35 = conditions: concentration: 1 μM, replicates: in singlicate; n = 1
STK36 = conditions: concentration: 1 μM, replicates: in singlicate, n = 1
STK39 = conditions: concentration: 1 μM, replicates: in singlicate, n = 1
SYK = conditions: concentration: 1 μM, replicates: in singlicate, n = 1
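Also: KINOMEscan kinase panel screen.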

SMILES: COc1ccc(NC(=O)c2ccc(-c3cc(-c4nnc(C)o4)ccc3C)cc2)cc1 [GW595885]
- %Inh (SBK1): 26%
- %Inh (SGK2): 2%
- %Inh (SGK3): 0%
- %Inh (SGK): 1%
- %Inh (SIK2): 0%
- %Inh (SIK): 0%
- %Inh (SLK): 10%
- %Inh (SNARK): 0%
- %Inh (SNRK): 0%
- %Inh (SRC): 0%
- %Inh (SRMS): 0%
- %Inh (SRPK1): 0%
- %Inh (SRPK2): 0%
- %Inh (SRPK3): 8%
- %Inh (STK16): 7%
- %Inh (STK33): 0%
- %Inh (STK35): 0%
- %Inh (STK36): 0%
- %Inh (STK39): 21%
- %Inh (SYK): 27%

SMILES: COc1ccc(-c2nc3n(c2-c2ccncc2)CCC3)cc1 [SKF-104493]
- %Inh (SBK1; 1 µM): 27% and 8%
- %Inh (SGK2; 1 µM): 16% and 0%
- %Inh (SGK3; 1 µM): 13% and 2%
- %Inh (SGK; 1 µM): 7% and 0%
- %Inh (SIK2; 1 µM): 0% and 2%
- %Inh (SIK; 1 µM): 0% and 5%
- %Inh (SLK; 1 µM): 20% and 36%
- %Inh (SNARK; 1 µM): 7% and 2%
- %Inh (SNRK): 0%
- %Inh (SRC; 1 µM): 18% and 0%
- %Inh (SRMS; 1 µM): 12% and 13%
- %Inh (SRPK1; 1 µM): 0% and 1%
- %Inh (SRPK2; 1 µM): 16% and 0%
- %Inh (SRPK3; 1 µM): 35% and 0%
- %Inh (STK16; 1 µM): 21% and 9%
- %Inh (STK33; 1 µM): 0% and 8%
- %Inh (STK35): 0%
- %Inh (STK36; 1 µM): 35% and 43%
- %Inh (STK39; 1 µM): 0% and 16%
- %Inh (SYK; 1 µM): 1% and 48%

SMILES: FC(F)(F)c1ccc(-c2cc(-c3c[nH]nc3-c3ccccn3)ccn2)cc1 [GW599550]
- %Inh (SBK1): 8%
- %Inh (SGK2): 9%
- %Inh (SGK3): 12%
- %Inh (SGK): 0%
- %Inh (SIK2): 0%
- %Inh (SIK): 0%
- %Inh (SLK): 23%
- %Inh (SNARK): 10%
- %Inh (SNRK): 100%
- %Inh (SRC): 3%
- %Inh (SRMS): 0%
- %Inh (SRPK1): 24%
- %Inh (SRPK2): 13%
- %Inh (SRPK3): 2%
- %Inh (STK16): 10%
- %Inh (STK33): 0%
- %Inh (STK35): 0%
- %Inh (STK36): 0%
- %Inh (STK39): 0%
- %Inh (SYK): 44%

SMILES: Fc1ccc(Nc2nccc(-c3c(-c4ccc(Cl)cc4)nn4ncccc34)n2)cc1F [GW829058]
- %Inh (SBK1): 43%
- %Inh (SGK2): 17%
- %Inh (SGK3): 3%
- %Inh (SGK): 18%
- %Inh (SIK2): 0%
- %Inh (SIK): 0%
- %Inh (SLK): 6%
- %Inh (SNARK): 0%
- %Inh (SNRK): 0%
- %Inh (SRC): 14%
- %Inh (SRMS): 22%
- %Inh (SRPK1): 0%
- %Inh (SRPK2): 0%
- %Inh (SRPK3): 6%
- %Inh (STK16): 23%
- %Inh (STK33): 1%
- %Inh (STK35): 0%
- %Inh (STK36): 8%
- %Inh (STK39): 22%
- %Inh (SYK): 7%

SMILES: C[C@H]1CC[C@@H](C(=O)Nc2ccccc2)CN1c1cc(-c2ccc3c(N)n[nH]c3c2)nc(N)n1 [GSK2283293]
- %Inh (SBK1): 9%
- %Inh (SGK2): 0%
- %Inh (SGK3): 7%
- %Inh (SGK): 0%
- %Inh (SIK2): 0%
- %Inh (SIK): 0%
- %Inh (SLK): 0%
- %Inh (SNARK): 7%
- %Inh (SNRK): 0%
- %Inh (SRC): 0%
- %Inh (SRMS): 19%
- %Inh (SRPK1): 54%
- %Inh (SRPK2): 0%
- %Inh (SRPK3): 16%
- %Inh (STK16): 0%
- %Inh (STK33): 0%
- %Inh (STK35): 0%
- %Inh (STK36): 0%
- %Inh (STK39): 0%
- %Inh (SYK): 4%
